# Unmarked numbers belong to inactive results. For part of these data: Results with a measured potency or affinity are listed apart. Calls of active or inactive are those of the source. Unless noted, no rule for the calls is given here.
# Experiments:
# [1] = antimalarial activity against Dd2 strain (AID 2302;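 active = growth inhibition above 50% at the single 2 µM test dose, taken to imply half-maximal potency below 2 µM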;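 also: 0% = DMSO untreated growth and 100% = chloroquine plus artemisinin killed control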); conditions: P. falciparum Dd2 in RBCs, LDH growth readout, 72 h; at 2 µM; stronger effect = higher value
# [2] = human hepatoma cell viability loss – ATP luminescence, cytotoxicity control for P. falciparum antimalarial project, primary screen (AID 2303;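 active = inhibition above 50%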;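 also: 0% = DMSO wells and 100% = digitonin-killed cells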); conditions: HepG2 viability, 24-48 h, at 10 µM, stronger effect = higher value
# [3] = target: L-lactate dehydrogenase (Plasmodium falciparum (isolate CDC / Honduras)) (UniProt Q27743); assay: PfLDH activity inhibition – cell lysate, 3D7 strain, counter-screen for P. falciparum growth inhibition project (AID 2304);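 also: 0% = vehicle and 100% = reference inhibitor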; conditions: P. falciparum 3D7 crude extract, LDH APAD/NBT absorbance; at 2 µM; stronger effect = higher value
# Sequence of L-lactate dehydrogenase (Plasmodium falciparum (isolate CDC / Honduras)) (Q27743 whole entry, looked up): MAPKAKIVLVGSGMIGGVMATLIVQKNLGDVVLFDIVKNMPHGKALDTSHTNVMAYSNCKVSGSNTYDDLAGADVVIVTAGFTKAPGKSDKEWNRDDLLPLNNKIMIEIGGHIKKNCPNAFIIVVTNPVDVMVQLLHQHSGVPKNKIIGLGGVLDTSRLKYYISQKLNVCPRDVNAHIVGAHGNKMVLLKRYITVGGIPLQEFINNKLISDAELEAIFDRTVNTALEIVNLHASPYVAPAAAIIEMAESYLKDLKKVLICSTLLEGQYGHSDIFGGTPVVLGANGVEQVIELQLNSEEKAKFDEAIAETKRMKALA
# [4] = inhibition of 3D7 malaria parasite growth – strain 3D7 (AID 2306);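 also: 0% = DMSO wells and 100% = chloroquine plus artemisinin control wells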; conditions: P. falciparum 3D7 erythrocytic growth, LDH absorbance, 72 h; at 2 µM; stronger effect = higher value
# [5] = target: Calcium-dependent protein kinase 1 (Plasmodium falciparum (isolate 3D7)) (UniProt P62344); assay: PfCDPK1 kinase inhibitors, biochemical, TCAMS library (AID 1159585; cut-off not given, nearly all actives have IC50 up to about 0.98 µM;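 also: inhibitors leave more ATP so luminescence rises with inhibition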); conditions: recombinant PfCDPK1, Kinase-Glo ATP depletion luminescence
# Sequence of Calcium-dependent protein kinase 1 (Plasmodium falciparum (isolate 3D7)) (P62344 whole entry, looked up): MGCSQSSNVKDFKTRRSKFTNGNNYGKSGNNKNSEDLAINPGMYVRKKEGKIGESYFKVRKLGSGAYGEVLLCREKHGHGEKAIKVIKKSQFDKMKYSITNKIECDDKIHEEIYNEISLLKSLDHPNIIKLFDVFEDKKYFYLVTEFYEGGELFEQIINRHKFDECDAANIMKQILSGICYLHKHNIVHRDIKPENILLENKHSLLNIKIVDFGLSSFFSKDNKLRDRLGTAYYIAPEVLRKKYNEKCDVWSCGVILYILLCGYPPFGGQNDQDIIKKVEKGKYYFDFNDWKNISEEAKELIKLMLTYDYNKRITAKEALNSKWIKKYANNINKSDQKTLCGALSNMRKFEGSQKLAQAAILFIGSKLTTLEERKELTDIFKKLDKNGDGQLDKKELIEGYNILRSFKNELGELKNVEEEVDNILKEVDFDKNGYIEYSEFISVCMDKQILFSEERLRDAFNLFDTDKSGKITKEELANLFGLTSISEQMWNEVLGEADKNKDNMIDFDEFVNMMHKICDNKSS
# [6] = target: Plasmodium falciparum protein kinase 6 (PK6, PF3D7_1337100) (UniProt Q8IDW1); assay: PfPK6 kinase inhibitors, biochemical, TCAMS library (AID 1159586); conditions: recombinant PfPK6, Kinase-Glo ATP depletion luminescence
# Sequence of Plasmodium falciparum protein kinase 6 (PK6, PF3D7_1337100) (Q8IDW1 1-305): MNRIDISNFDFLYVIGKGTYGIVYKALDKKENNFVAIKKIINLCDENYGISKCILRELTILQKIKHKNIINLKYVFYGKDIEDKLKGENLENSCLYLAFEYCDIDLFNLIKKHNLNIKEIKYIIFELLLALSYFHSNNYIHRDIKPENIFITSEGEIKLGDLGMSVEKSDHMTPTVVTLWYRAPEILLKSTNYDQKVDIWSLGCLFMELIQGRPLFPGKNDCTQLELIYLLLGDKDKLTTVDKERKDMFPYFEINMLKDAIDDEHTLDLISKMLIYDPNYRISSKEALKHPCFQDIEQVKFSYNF
# [7] = target: Protein kinase 7 (PK7), Plasmodium falciparum 3D7 (PF3D7_0213400) (UniProt Q7YTF7); assay: inhibition of Plasmodium PK7 catalytic activity – biochemical, TCAMS antimalarial set, Kinase-Glo luminescence (AID 1159587); conditions: recombinant PfPK7, Kinase-Glo ATP depletion luminescence
# Sequence of Protein kinase 7 (PK7), Plasmodium falciparum 3D7 (PF3D7_0213400) (Q7YTF7 1-343): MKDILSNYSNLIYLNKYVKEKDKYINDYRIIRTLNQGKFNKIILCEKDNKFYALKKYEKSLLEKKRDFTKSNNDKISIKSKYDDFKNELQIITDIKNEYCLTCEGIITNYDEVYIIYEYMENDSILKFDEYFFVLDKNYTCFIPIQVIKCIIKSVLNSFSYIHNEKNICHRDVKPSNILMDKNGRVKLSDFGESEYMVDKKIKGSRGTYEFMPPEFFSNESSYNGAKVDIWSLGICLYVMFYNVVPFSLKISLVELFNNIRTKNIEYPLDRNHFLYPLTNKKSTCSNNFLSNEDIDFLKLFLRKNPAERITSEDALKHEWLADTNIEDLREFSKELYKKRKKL
# [8] = target: Calcium-dependent protein kinase 4 (Plasmodium falciparum (isolate 3D7)) (UniProt Q8IBS5); assay: PfCDPK4 kinase inhibitors, biochemical, TCAMS library (AID 1159588; cut-off not given, nearly all actives have IC50 up to about 0.91 µM); conditions: recombinant PfCDPK4, Kinase-Glo ATP depletion luminescence
# Sequence of Calcium-dependent protein kinase 4 (Plasmodium falciparum (isolate 3D7)) (Q8IBS5 whole entry, looked up): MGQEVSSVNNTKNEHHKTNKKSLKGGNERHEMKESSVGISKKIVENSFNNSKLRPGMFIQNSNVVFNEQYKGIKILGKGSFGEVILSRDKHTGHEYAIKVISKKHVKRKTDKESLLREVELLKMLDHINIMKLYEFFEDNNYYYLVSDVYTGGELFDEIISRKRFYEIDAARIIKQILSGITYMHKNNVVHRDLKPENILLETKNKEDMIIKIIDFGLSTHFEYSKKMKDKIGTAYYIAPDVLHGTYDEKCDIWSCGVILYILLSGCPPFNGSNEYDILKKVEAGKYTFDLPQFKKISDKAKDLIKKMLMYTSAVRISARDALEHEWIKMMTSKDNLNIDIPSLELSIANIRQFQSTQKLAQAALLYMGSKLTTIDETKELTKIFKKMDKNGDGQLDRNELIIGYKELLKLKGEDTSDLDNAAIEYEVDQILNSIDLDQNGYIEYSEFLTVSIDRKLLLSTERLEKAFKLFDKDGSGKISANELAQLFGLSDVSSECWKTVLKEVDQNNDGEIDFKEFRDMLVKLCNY
SMILES,growth inhibition [1],inhibition [2],inhibition [3],growth inhibition [4],outcome [5],outcome [6],outcome [7],outcome [8]
FC(F)(F)c1ccc2c(NCCc3ccccc3)ccnc2c1,9%,14%,0%,87% (active),inactive,inactive,inactive,inactive
Nc1oc2c(CN3CCCCCC3)c(O)ccc2c(=O)c1-c1nc2ccccc2s1,99% (active),12%,4%,100% (active),inactive,inactive,inactive,inactive
OCCC1CCN(Cc2ccc(-c3ccc(-c4nc5ccccc5[nH]4)cc3)cc2)CC1,98% (active),35%,2%,99% (active),inactive,inactive,inactive,inactive
O=C(Nc1cccc(CN2CCCN(Cc3ncc[nH]3)CC2)c1)c1ccc2ccccc2c1,2%,13%,-1%,100% (active),inactive,inactive,inactive,inactive
COc1ccc(-c2ccc(NC(=O)c3cccc(Cl)c3)cc2)cc1CN1CCC(O)CC1,12%,15%,-5%,102% (active),inactive,inactive,inactive,inactive
CC(CNC(=O)C(c1cc2ccccc2o1)N1CCN(C(c2ccccc2)c2ccccc2)CC1)c1ccccc1 (configuration not stated),89% (active),2%,-5%,99% (active),inactive,inactive,inactive,inactive
CC(C)N1CCN(CCCCNc2c3ccccc3nc3ccccc23)CC1,-4%,38%,-6%,100% (active),inactive,inactive,inactive,inactive
COc1ccc(CNC(=O)c2cnc3c(O)cccc3c2Nc2cccc(NC(=O)c3ccc(-c4ccccc4)cc3)c2)cc1,83% (active),42%,6%,90% (active),inactive,inactive,inactive,inactive
Cc1cc2c(cc1C(F)(F)F)N(C(=O)Nc1ccc(OCCN(C)C)c(C(F)(F)F)c1)CC2,23%,38%,-2%,93% (active),inactive,inactive,inactive,inactive
Fc1ccc2nc(-c3cccc(-c4ccc(CNCCc5ccncc5)cc4)c3)[nH]c2c1,100% (active),44%,4%,99% (active),inactive,inactive,inactive,inactive
CCCCNC(=O)[C@H](CC1CCCCC1)NC(=O)c1ccc(O)c(-c2cccc(C(F)(F)F)c2)c1,86% (active),-8%,0%,98% (active),inactive,inactive,inactive,inactive
Cc1noc(-c2ccccc2)c1NC(=O)NC1CCN(CCCCCNC(=O)/C=C/c2ccc(Cl)c(Cl)c2)CC1,-3%,-3%,-3%,93% (active),inactive,inactive,inactive,inactive
CCOC(=O)C1=C(C)NC2=C(C(=O)C(C(=O)OC)C(C)C2)C1c1cc(Br)c(OCC)c(OC)c1 (configuration not stated),99% (active),8%,0%,101% (active),inactive,inactive,inactive,inactive
Cc1ccc(-n2ncc(C(=O)Nc3cc(Cl)cc(Cl)c3)c2C2CCNCC2)cc1C,77% (active),65% (active),-7%,100% (active),inactive,inactive,inactive,inactive
O=C(NC1CC1)c1cnc(N2CCC(Oc3ccc(Cl)cc3)CC2)c(Cl)c1,75% (active),12%,-5%,86% (active),inactive,inactive,inactive,inactive
Cc1cc(C(=O)Nc2nc(-c3ccccn3)nc3ccsc23)no1,90% (active),44%,0%,98% (active),inactive,inactive,inactive,inactive
Cc1cc(Br)c(OCCCON2C(N)=NC(N)=NC2(C)C)c(Br)c1,97% (active),62% (active),-3%,95% (active),inactive,inactive,inactive,inactive
O=C(NC1CCCc2ccccc21)[C@@H]1CCCN1C(=O)c1ccc(O)c(-c2cccc([N+](=O)[O-])c2)c1 (some centres not stated),99% (active),-5%,5%,99% (active),inactive,inactive,inactive,inactive
CCCCN(CCCC)CC(O)c1cc(-c2ccc(Cl)cc2)nc2c(Cl)cc(Cl)cc12 (configuration not stated),97% (active),-12%,1%,97% (active),inactive,inactive,inactive,inactive
O=C(Nc1cc(C(F)(F)F)cc(C(F)(F)F)c1)Nc1cc(C(F)(F)F)cc(C(F)(F)F)c1,101% (active),5%,-7%,97% (active),inactive,inactive,inactive,inactive

SMILES,growth inhibition [1],inhibition [2],inhibition [3],growth inhibition [4],outcome [5],outcome [6],outcome [7],outcome [8]
CC(=O)Nc1cccc(CNCc2ccc(-c3cnc(N4CCCC(c5ccccc5)C4)nc3)cc2)c1 (configuration not stated),22%,16%,3%,84% (active),inactive,inactive,inactive,inactive
C[C@@H]1CN(c2cnn(Cc3cccc(NC(=O)Nc4ccc(-c5ccccc5)cc4)c3)c(=O)c2Cl)C[C@H](C)N1,67% (active),6%,1%,101% (active),inactive,inactive,inactive,inactive
c1cc(Nc2nccc(-c3cnn4ncccc34)n2)cc(-c2cnco2)c1,83% (active),54% (active),3%,96% (active),inactive,inactive,inactive,inactive
OC[C@H]1CCCN1CC#Cc1cc2c(Nc3ccc(OCc4cccc(F)c4)c(Cl)c3)ncnc2s1,6%,13%,-2%,89% (active),inactive,inactive,inactive,inactive
Cc1ccc2c(=O)cc(CCc3cccc(F)c3F)n(CC(=O)N(Cc3ccc(-c4ccc(C(F)(F)F)cc4)cc3)C3CCN(C)CC3)c2n1,76% (active),49%,0%,86% (active),inactive,inactive,inactive,inactive
CCOC(=O)c1cc(C(=O)NCCCCN2CCC(c3ccc(CC)cc3OCC)CC2)ccc1-c1ccc(C(F)(F)F)cc1,71% (active),74% (active),-1%,99% (active),inactive,inactive,inactive,inactive
CCN(CC)CCN(Cc1ccc(-c2ccc(C(F)(F)F)cc2)cc1)C(=O)Cn1cc(CCCc2cccc(F)c2F)c(=O)c2ccccc21,20%,13%,-4%,89% (active),inactive,inactive,inactive,inactive
O=C1C(C2CCC(c3ccc(Cl)cc3)CC2)=C2OCC3COC2(O3)c2ccccc21 (configuration not stated),97% (active),7%,-2%,98% (active),inactive,inactive,inactive,inactive
CC(=O)Nc1ccc(CN(Cc2ccc(OC(C)(C)C)cc2)Cc2ccc3c(c2)OCCO3)cc1,75% (active),7%,5%,91% (active),inactive,inactive,inactive,inactive
CC(C)(C)c1ccc(CN2CCC(CNC(=O)c3cc(-c4ccccc4Cl)cs3)C2)cc1 (configuration not stated),56% (active),33%,1%,101% (active),inactive,inactive,inactive,inactive
CCc1cn(C)c2c(N3CCCC3=O)cc(C(=O)N[C@@H](Cc3ccccc3)[C@H](O)CNC(C)(C)c3cccc(C(F)(F)F)c3)cc12,97% (active),22%,0%,97% (active),inactive,inactive,inactive,inactive
COc1cc(NC(=O)c2ccc(-c3ccccc3)cc2)ccc1OCCCN1CCC(c2ccccc2)CC1,30%,46%,2%,103% (active),inactive,inactive,inactive,inactive
Cc1ccc(NC(=O)c2cccc(N3CCN(c4ccncc4)CC3)c2)cc1F,72% (active),43%,-1%,101% (active),inactive,inactive,inactive,inactive
Cc1cc(-c2cccc(CNC3CCN(C)CC3)c2)ccc1S(=O)(=O)NC1CCC1,96% (active),33%,3%,101% (active),inactive,inactive,inactive,inactive
N#Cc1ccc(CN2CCC(Oc3ccc(NC(=O)c4cccs4)cc3)CC2)cc1,82% (active),10%,-3%,83% (active),inactive,inactive,inactive,inactive
Cc1c(C(=O)[C@@H]2C[C@H]2CN2CCC(N3CCCC3)CC2)sc2ccccc12,9%,16%,0%,94% (active),inactive,inactive,inactive,inactive
Cc1cnc(C(=O)Nc2cccc(-c3cccc(-c4nc5c(C)cccc5[nH]4)c3)c2)cn1,45%,15%,-1%,99% (active),inactive,inactive,inactive,inactive
CN1CCCN(Cc2ccc(-c3ccc(NC(=O)c4cccc(Cl)c4)cc3)cc2)CC1,64% (active),55% (active),2%,95% (active),inactive,inactive,inactive,inactive
Cc1nnc2c(NC(=O)NC3CCCC3)cc3ccc(-c4cccc(CN(C)C)c4)cc3n12,25%,42%,3%,90% (active),inactive,inactive,inactive,inactive
